Data from PubChem BioAssay (NCATS).
Results filed as inconclusive are left out. Where a call stands in place of a potency, no number is given. Activity calls are given as the source filed them. The call rests on the fitted dose curve; in most records, active means well fitted curve in the direction sought with a large enough effect; inconclusive means small, poorly fitted or top-dose-only effect, or another doubt; inactive means no such curve, though single readings can be large; an effect the other way counts as inactive or inconclusive.

Columns and labels:
[1] = target: Glutathione peroxidase 1 (Homo sapiens) (UniProt P07203); experiment: Primary qHTS Assay for Inhibitors of Recombinant Selenoprotein Glutathione Peroxidase 1 (GPX1) (AID 1845191); further: nearly all actives have a fitted effect of over 65% in size
Chain of Glutathione peroxidase 1 (Homo sapiens) (P07203 whole entry, looked up): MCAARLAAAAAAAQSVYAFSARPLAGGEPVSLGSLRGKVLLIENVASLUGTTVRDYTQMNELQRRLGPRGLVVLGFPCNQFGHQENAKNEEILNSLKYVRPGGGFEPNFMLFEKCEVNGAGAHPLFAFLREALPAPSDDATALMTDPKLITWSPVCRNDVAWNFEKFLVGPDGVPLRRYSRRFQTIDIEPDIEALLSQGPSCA
Outline: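 NADPH consumption tracked by fluorescence at 340/450 nm between t=0 and t=15 min, room temperature. Final mix: 10 nM GPX1, 100 nM glutathione reductase, 1 mM GSH, 0.5 mM NADPH, 0.5 mM cumene hydroperoxide, 0.01% BSA; 30 min compound–enzyme preincubation.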

[2] = target: Phospholipid hydroperoxide glutathione peroxidase GPX4 (Homo sapiens) (UniProt P36969); experiment: Primary qHTS Assay for Inhibitors of Recombinant Selenoprotein Glutathione Peroxidase 4 (GPX4) (AID 1845192); further: nearly all actives have a fitted effect of over 65% in size
Chain of Phospholipid hydroperoxide glutathione peroxidase GPX4 (Homo sapiens) (P36969 whole entry, looked up): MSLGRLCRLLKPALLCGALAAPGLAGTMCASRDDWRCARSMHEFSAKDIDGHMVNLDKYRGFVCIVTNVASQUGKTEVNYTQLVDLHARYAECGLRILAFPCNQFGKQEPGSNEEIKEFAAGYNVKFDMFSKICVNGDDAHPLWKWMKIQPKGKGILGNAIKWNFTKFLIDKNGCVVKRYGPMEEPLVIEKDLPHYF
Outline: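 NADPH consumption followed by fluorescence at 340/450 nm, t=0 and after 15 min at room temperature. Reaction started with cumene hydroperoxide (0.5 mM final) after 30 min compound–GPX4 preincubation; final 200 nM GPX4, 100 nM GR, 1 mM GSH, 0.5 mM NADPH.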

[3] = target: Luciferin 4-monooxygenase (Photinus pyralis) (UniProt P08659); experiment: Primary firefly luciferase (FLuc) qHTS assay for identification of artifact compounds. (AID 1845220); conditions: outcome: dose series up to 54.1 µM; further: nearly all actives have a fitted effect of over 60% in size
Outline: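 Cell-free, 1536-well qHTS. Buffer pH 7.6 with 0.01% Tween-20 and 0.05% BSA; 10 uM D-luciferin, 10 uM ATP; 10 nM P. pyralis luciferase; luminescence after 5 min.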

[4] = Primary fluorescence-based thiol-reactive (MSTI) qHTS assay for identification of artifact compounds. (AID 1845221); further: nearly all actives have a fitted effect of over 65% in size; further: potency means the concentration at half of the fitted maximal effect
Outline: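 In PBS pH 7.4 with 2% DMSO, each compound met 4 uM MSTI for one hour at ambient temperature, shielded from light, before fluorescence detection.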

[5] = test system: Nanoluciferase (engineered Oplophorus gracilirostris luciferase); experiment: Primary Nanoluciferase (NLuc) qHTS assay for identification of artifact compounds. (AID 1845222); further: series mostly up to about 54 µM
Outline: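 Compounds are pinned into diluted (1:55) conditioned medium of NLuc-expressing S16 cells and held 15 min at room temperature protected from light. Nano-Glo substrate follows, and luminescence is read 5 min later.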

[6] = Primary redox qHTS assay for identification of artifact compounds. (AID 1845223)
Outline: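 Redox-cycling detection via DTT (250 uM final) oxidation coupled to Amplex Red (25 uM)/HRP (250 mU/mL) in HBSS. 15 min preincubation plus 30 min after DTT, room temperature. Ex/Em 525/598 nm; 4-parameter Hill fit against DMSO and 10 uM DA3003.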

Structure (SMILES) | Potency [1] | Potency [2] | outcome [3] | Potency [4] | Potency [5] | outcome [6]
O=C(OCCOCCO)c1ccccc1Nc1cccc(C(F)(F)F)c1 | inactive | inactive | inactive | inactive | inactive | inactive
COc1cccc(OC)c1C(=O)N[C@@H]1C(=O)N2[C@@H]1SC(C)(C)[C@@H]2C(=O)O | inactive | inactive | inactive | inactive | inactive | –
CN1[C@@H]2CC[C@H]1CC(OC(=O)c1c[nH]c3ccccc13)C2 (stereo partly drawn) | inactive | inactive | inactive | inactive | inactive | inactive
Oc1ccc(Cl)c2cccnc12 | inactive | inactive | – | – | – | –
O=C(OCC(O)CO)c1ccccc1Nc1ccnc2cc(Cl)ccc12 (stereo not drawn) | inactive | inactive | – | – | – | –
CC(C)n1nc(-c2cc3cc(O)ccc3[nH]2)c2c(N)ncnc21 | inactive | inactive | inactive | 10.6 µM (active) | inactive | –
c1ccc(-c2ccc(C(c3ccccc3)n3ccnc3)cc2)cc1 (stereo not drawn) | inactive | inactive | – | – | – | –
CN(C)/N=N/c1nc[nH]c1C(N)=O | inactive | inactive | – | – | – | –
C[C@H]1C[C@H]2[C@@H]3CCC4=CC(=O)C=C[C@]4(C)[C@@]3(Cl)[C@@H](O)C[C@]2(C)[C@@]1(O)C(=O)CO | inactive | inactive | – | – | – | –
CC(=O)OCC(=O)[C@@]1(O)[C@H](C)C[C@H]2[C@@H]3CCC4=CC(=O)C=C[C@]4(C)[C@@]3(F)[C@@H](O)C[C@@]21C | inactive | inactive | inactive | inactive | inactive | –
CN(C)CC/C=C1/c2ccccc2COc2ccc(CC(=O)O)cc21 | inactive | inactive | – | – | – | –
C#C[C@]1(OC(C)=O)CC[C@H]2[C@@H]3CCC4=C[C@@H](OC(C)=O)CC[C@@H]4[C@H]3CC[C@@]21C | inactive | inactive | inactive | inactive | inactive | inactive
Oc1c(I)cc(Cl)c2cccnc12 | inactive | inactive | – | – | – | –
Cc1ccc(C(=O)C(C)CN2CCCCC2)cc1 (stereo not drawn) | inactive | inactive | inactive | inactive | inactive | inactive
O=c1c(-c2ccccc2)c1-c1ccccc1 | inactive | inactive | – | – | – | –
CCCCCCc1ccc(O)cc1O | inactive | inactive | – | – | – | –

Structure (SMILES) | Potency [1] | Potency [2] | outcome [3] | Potency [4] | Potency [5] | outcome [6]
Cc1ccccc1C(=O)Nc1ccc(C(=O)N2CCCC(N(C)C)c3ccccc32)cc1 (stereo not drawn) | inactive | inactive | inactive | inactive | inactive | inactive
COC(=O)[C@H]1[C@H]2C[C@H]3c4[nH]c5ccccc5c4CCN3C[C@H]2CC[C@@H]1O | inactive | inactive | – | – | – | –
OC[C@H]1O[C@@H](n2cnc3c(=S)nc[nH]c32)[C@H](O)[C@@H]1O | inactive | inactive | – | – | – | –
OCc1ccccc1O | inactive | inactive | – | – | – | –
O=C1OC(c2ccc(O)cc2)(c2ccc(O)cc2)c2ccccc21 | inactive | inactive | – | – | – | –
Cc1onc(-c2c(Cl)cccc2Cl)c1C(=O)N[C@@H]1C(=O)N2[C@@H]1SC(C)(C)[C@@H]2C(=O)O | inactive | inactive | inactive | inactive | inactive | –
O=c1[nH]c(=O)n([C@H]2CCCO2)cc1F | inactive | inactive | inactive | inactive | inactive | inactive
C[C@H](O)C(=O)Nc1c(I)c(C(=O)NC(CO)CO)c(I)c(C(=O)NC(CO)CO)c1I | inactive | inactive | – | – | – | –
Clc1ccc2c(c1)CCc1cccnc1C2=C1CCNCC1 | inactive | inactive | – | – | – | –
CCOC(=O)OC(C)OC1=C(C(=O)Nc2ccccn2)N(C)S(=O)(=O)c2ccccc21 (stereo not drawn) | inactive | inactive | – | – | – | –
COc1ccc(CCN2CCC(Nc3nc4ccccc4n3Cc3ccc(F)cc3)CC2)cc1 | inactive | inactive | – | – | – | –
Cc1c(C(N)=O)cc([N+](=O)[O-])cc1[N+](=O)[O-] | inactive | inactive | – | – | – | –
O=C1OC2(c3ccc(O)cc3Oc3cc(O)ccc32)c2ccccc21 | inactive | inactive | – | – | – | –
Cc1cc(O)c(C(C)C)cc1Cl | inactive | inactive | – | – | – | –
COC(=O)CCc1ccc(OCC(O)CNC(C)C)cc1 (stereo not drawn) | inactive | inactive | inactive | inactive | inactive | inactive
OC[C@H]1O[C@H](O[C@]2(CCl)O[C@H](CCl)[C@@H](O)[C@@H]2O)[C@H](O)[C@@H](O)[C@H]1Cl | inactive | inactive | inactive | inactive | inactive | inactive
